According to PubChem BioAssay:
The source made the active and inactive calls. Unless noted, how the calls were made is not given here.

Legend:
[1] = tested on: Wnt5a (protein binding on small-molecule microarray); test: small molecules binding Wnt5a protein – biophysical, small-molecule microarray, 635/667 nm fluorescence, primary screen (AID 1142); conditions: 635 nm fluorescence, higher = more signal;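 further: fluorescence read at 667 nm with signal to noise per printed feature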
[2] = ATP-based viability of Huh7 replicon cells – cell-based, CellTiter-Glo luminescence, basal, 48 h, cytotoxicity control for HCV replication inhibitor project, primary screen (AID 1143); conditions: higher = more signal, called active from +8 up or from −8 down;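 further: Huh7 hepatoma cells carrying a hepatitis C replication reporter with no stimulus; test concentration not given here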
[3] = Pseudomonas biofilm growth suppression – PAO1 strain, BacTiter-Glo luminescence, LB-PBS, primary screen (AID 1144); conditions: P. aeruginosa PAO1 biofilm, 12 h, higher = more signal
[4] = basal CRE-LacZ reporter activity in PC12 – cell-based, unstimulated, primary screen (AID 1145); conditions: no forskolin, luminescence, 4.5 h, higher = more signal, called active from +8 up or from −8 down
[5] = forskolin-driven CRE-LacZ activity in PC12 – cell-based, CRE-LacZ reporter, forskolin-stimulated, primary screen (AID 1146); conditions: luminescence, 4.5 h, higher = more signal, called active from +8 up or from −8 down;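 further: PC12 cells with 6xCRE LacZ reporter stimulated by forskolin 10 µM; beta-galactosidase reporter signal reflecting CREB driven transcription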
[6] = molecular target: Streptavidin (Streptomyces avidinii) (UniProt P22629); test: compounds binding control protein streptavidin – biophysical, small-molecule microarray, 635/667 nm fluorescence, artefact control for SMM compound annotation, primary screen (AID 1147); conditions: higher = more signal;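 further: signal reflects streptavidin binding to arrayed compounds as a control protein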
Chain of Streptavidin (Streptomyces avidinii) (P22629 whole entry, looked up): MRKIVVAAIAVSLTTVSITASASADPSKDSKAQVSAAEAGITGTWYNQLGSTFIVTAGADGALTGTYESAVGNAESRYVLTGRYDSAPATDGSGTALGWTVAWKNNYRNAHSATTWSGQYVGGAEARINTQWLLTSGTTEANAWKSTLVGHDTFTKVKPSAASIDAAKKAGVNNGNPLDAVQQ

[7] = probe aInhba binding on compound microarray – biochemical, small-molecule microarray, 635/667 nm fluorescence, primary screen (AID 1148); conditions: higher = more signal;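 further: score merges 667nm spot fluorescence with signal-to-noise for antibody binding to printed compounds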
[8] = molecular target: Torsin-1A (Homo sapiens) (UniProt O14656); test: TOR1A wild-type binding on microarray – cell lysate, small-molecule microarray, lysate, 635/667 nm, primary screen (AID 1149); conditions: COS7 hTOR1A-WT lysate, 635 nm fluorescence, higher = more signal
Chain of Torsin-1A (Homo sapiens) (O14656 whole entry, looked up): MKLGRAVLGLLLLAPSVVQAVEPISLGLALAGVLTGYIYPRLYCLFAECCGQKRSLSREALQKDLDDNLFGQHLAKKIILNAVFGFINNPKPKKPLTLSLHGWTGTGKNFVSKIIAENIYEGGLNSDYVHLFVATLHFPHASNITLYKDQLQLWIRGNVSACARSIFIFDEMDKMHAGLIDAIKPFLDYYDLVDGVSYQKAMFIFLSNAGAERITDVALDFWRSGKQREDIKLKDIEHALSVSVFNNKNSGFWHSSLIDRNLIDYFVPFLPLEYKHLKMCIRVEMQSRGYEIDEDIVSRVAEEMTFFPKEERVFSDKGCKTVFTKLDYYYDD

[9] = molecular target: Torsin-1A (Homo sapiens) (UniProt O14656); test: torsin A mutant lysate binding on microarrays – cell lysate, small-molecule microarray, COS7 lysate, 635/667 nm fluorescence, primary screen (AID 1150); conditions: COS7 hTOR1A mutant lysate, 635 nm fluorescence, higher = more signal;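 further: score pools 667 nm emission and signal to noise measuring lysate protein binding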
[10] = tested on: Sonic hedgehog protein (Shh); test: Sonic hedgehog microarray binding compounds – biochemical, small-molecule microarray, 635/667 nm fluorescence, primary screen (AID 1151); conditions: 635 nm fluorescence, higher = more signal;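 further: Shh protein binding to compounds spotted on small-molecule microarray slides; score combines spot fluorescence intensity with signal-to-noise across triplicate slides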

With `CCCCC=C[C@@H](NC(=O)OCc1ccccc1Cl)c1ccccc1` the composite z-score [1] was 1.45, the z-score [2] was -0.392 (inactive) and the z-score [3] was -0.146 (inactive). For the same compound, the z-score [4] was 0.394 (inactive), the z-score [5] was 1.02 (inactive) and the composite z-score [6] was 0.484. For the same compound, the composite z-score [7] was 0.592, the composite z-score [8] was -0.266 and the composite z-score [9] was 0.665. It also gave a composite z-score [10] of 0.62.

With `C=C(C(=O)CC[C@H](OC(=O)c1ccccc1-c1ccccc1C(=O)O)c1cccc(OCCO)c1)C(C)C` the composite z-score [1] was -0.103, the z-score [2] was -0.208 (inactive) and the z-score [3] was -0.125 (inactive). For the same compound, the z-score [4] was 0.102 (inactive), the z-score [5] was 3.19 (inactive) and the composite z-score [6] was -0.186. The composite z-score [7] was -0.0719, the composite z-score [8] was -0.492 and the composite z-score [9] was -0.0541. For the same compound, the composite z-score [10] was 0.432.

In the case of `COCCOC(=O)N1C(=O)[C@@]2(c3ccccc31)[C@H](C(=O)NC[C@H](O)c1ccccc1)[C@H]1C(=O)O[C@H](c3ccccc3)[C@H](c3ccccc3)N1[C@@H]2c1ccc(O)cc1`, the composite z-score [1] is reported as 0.852, the z-score [2] is reported as -1.98 (inactive) and the z-score [3] is reported as -0.193 (inactive). The z-score [4] was 0.155 (inactive), the z-score [5] was 2.34 (inactive) and the composite z-score [6] was 1.09. The composite z-score [7] was 0.106, the composite z-score [8] was 0.877 and the composite z-score [9] was 0.383. The composite z-score [10] was 1.74.

With `CN(C)C(=O)[C@@]1(Cc2ccccc2)N=C(c2ccc(OCCCO)cc2)O[C@H]1c1ccccc1` the composite z-score [1] was 0.87, the z-score [2] was -3.42 (inactive) and the z-score [3] was -0.315 (inactive). For the same compound, the z-score [4] was 0.195 (inactive), the z-score [5] was -0.925 (inactive) and the composite z-score [6] was 1.29. The composite z-score [7] was 0.715, the composite z-score [8] was 0.435 and the composite z-score [9] was 0.0678. For the same compound, the composite z-score [10] was 0.141.

With `CCCC=C(CCC)[C@@H](NC(=O)C(C)(C)C)c1ccc(C(=O)OC)cc1` the composite z-score [1] was 0.0146, the z-score [2] was -2.97 (inactive) and the z-score [3] was -0.168 (inactive). For the same compound, the z-score [4] was -0.379 (inactive), the z-score [5] was -0.744 (inactive) and the composite z-score [6] was 1.69. For the same compound, the composite z-score [7] was 0.127, the composite z-score [8] was -0.0649 and the composite z-score [9] was 0.123. For the same compound, the composite z-score [10] was -0.824.

For `CCN(CC)c1ccc(N2CC=CC34O[C@@H]5/C=C\CCCOC(=O)C5[C@H]3C(=O)N(C(C)CO)[C@@H]4C2=O)cc1` (stereo not given in full), the composite z-score [1] was -0.367, the z-score [2] was 0.307 (inactive) and the z-score [3] was -1.6 (inactive). For the same compound, the z-score [4] was 1.01 (inactive), the z-score [5] was -0.695 (inactive) and the composite z-score [6] was -0.245. The composite z-score [7] was -0.0986, the composite z-score [8] was -0.428 and the composite z-score [9] was -0.539. For the same compound, the composite z-score [10] was 1.19.

For `CCCC1(C(=O)OC)C=C2C(=C(C)C(=O)C2C)CN1` (stereo not given), the composite z-score [1] was 0.0439, the z-score [2] was 0.442 (inactive) and the z-score [3] was -0.473 (inactive). The z-score [4] was 2.3 (inactive), the z-score [5] was 2.15 (inactive) and the composite z-score [6] was -0.381. The composite z-score [7] was 0.0487, the composite z-score [8] was 0.149 and the composite z-score [9] was -0.0341. For the same compound, the composite z-score [10] was -0.552.

With `COC(=O)[C@@]1(Cc2ccccc2)[C@H]2c3cc(C(=O)N4CCCC4)n(CCc4ccccn4)c3C[C@H]2CN1C(=O)c1ccccc1` the composite z-score [1] was 0.372, the z-score [2] was -0.917 (inactive) and the z-score [3] was 1.09 (inactive). For the same compound, the z-score [4] was 0.201 (inactive), the z-score [5] was 0.755 (inactive) and the composite z-score [6] was 1.94. For the same compound, the composite z-score [7] was 0.605, the composite z-score [8] was 1.11 and the composite z-score [9] was 1.4. For the same compound, the composite z-score [10] was 0.311.

With `COc1cc2c(cc1O)C(c1cccs1)N(Cc1cc3c(cc1Br)OCO3)CC2` (stereo not given) the composite z-score [1] was 0.594, the z-score [2] was -4.04 (inactive) and the z-score [3] was 0.582 (inactive). For the same compound, the z-score [4] was 0.0924 (inactive), the z-score [5] was 0.726 (inactive) and the composite z-score [6] was 2.07. It also gave a composite z-score [7] of 0.0268, a composite z-score [8] of 0.835 and a composite z-score [9] of 1.16. It also gave a composite z-score [10] of 0.305.

For `CCOC(=O)C[C@H]1[C@H](OC(=O)Cc2ccc3c(c2)OCO3)[C@@H](NC(=O)c2ccc3ccccc3n2)c2cc(OCCCO)ccc2N1C(=O)c1ccccc1`, the composite z-score [1] was 0.151, the z-score [2] was -0.301 (inactive) and the z-score [3] was -0.283 (inactive). The z-score [4] was 7.23 (inactive), the z-score [5] was 0.613 (inactive) and the composite z-score [6] was 0.386. For the same compound, the composite z-score [7] was 0.0074, the composite z-score [8] was 0.526 and the composite z-score [9] was 0.302. The composite z-score [10] was 0.826.

For `CCCN1C(=O)[C@@]2(Cc3ccccc31)N=C(c1ccc(OCCCO)cc1)O[C@H]2c1ccccc1`, the composite z-score [1] was 1.16, the z-score [2] was -3.36 (inactive) and the z-score [3] was 0.849 (inactive). For the same compound, the z-score [4] was 2.07 (inactive), the z-score [5] was -0.0414 (inactive) and the composite z-score [6] was 0.469. The composite z-score [7] was -0.016, the composite z-score [8] was 1.71 and the composite z-score [9] was 1.34. It also gave a composite z-score [10] of 1.01.
